Test results taken from PubChem BioAssay.
A number with no mark means an inactive call.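 How the source made its calls: active means viability increase at or above a cutoff of the median across tested compounds plus 3 SD (cut at about 8.5% in these data, passing the limit was not always enough); inconclusive means some gains above the cutoff, reason not given; inactive means the rest.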

Test: doxorubicin toxicity protection in MRP-1 cells – H69AR cells, CellTiter-Glo, duplicate, MRP-1 activator project, pilot screen (AID 807);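 further: compound pretreatment 18-22 h then 72 h combined with doxorubicin; 0% = doxorubicin alone and 100% = vehicle without doxorubicin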
Settings: H69AR viability with doxorubicin, CellTiter-Glo luminescence; at 10 µM; stronger effect = higher value

Row | Structure (SMILES) | viability increase
1 | Nc1nc(Nc2ccccc2Br)nc(C(F)(F)F)n1 | 0.23%
2 | O=C(c1ccc(F)cc1)c1cn[nH]c1-c1ccccc1O | -1.5%
3 | CC(C)NC(=O)CCCc1ccccc1 | -1.04%
4 | COc1ccc(C2N(c3ccc(Cl)cc3)C(=O)C3CCCN32)cc1 (configuration not stated) | 0.55%
5 | Cn1c(CCNC(=O)C(C)(C)C)nc2ccccc21 | 0.98%
6 | CCCCN1C(=O)C(O)(CC(=O)c2ccccc2OC)c2ccccc21 (configuration not stated) | -3.31%
7 | CCC(=O)Nc1c2c(nn1-c1ccc(F)cc1)CS(=O)C2 (configuration not stated) | 0.7%
8 | O=C(Cn1c(=O)oc2cc(S(=O)(=O)N3CCOCC3)ccc21)N1CCc2ccccc2C1 | -2.45%
9 | O=C(CCCN1C(=O)c2ccccc2C1=O)Nc1ccccc1C(=O)N1CCOCC1 | 0.44%
10 | CCCCn1c(CCC(=O)O)ccc1-c1cccs1 | -3.36%
11 | FC(F)(F)c1nnc2ccc(-n3ccnc3)nn12 | -1.45%
12 | CCOC(=O)C1Cc2ccccc2C(=O)O1 (configuration not stated) | -0.24%
13 | Cc1ccc(N2CCN(C(=O)c3ccccc3F)CC2)c(C)c1 | 2.73%
14 | CN=C1SC(CC(=O)Nc2ccccc2F)C(=O)N1C (configuration not stated) | -0.48%
15 | CC(=O)Nc1ccc(NC(=O)c2oc3cc(C)c(C)cc3c2C)cc1 | -0.82%
16 | CC(=O)Nc1ccc(S(=O)(=O)Nc2cccc(C(=O)NC(C)(C)C)c2)cc1 | -1.14%
17 | CCc1nnc(NC(=O)CCC(=O)O)s1 | 0.56%
